Where “and” joins values, the source holds several entries; their conditions need not be identical. Equal values may be shown once. Values without a mark were called inactive. Inconclusive results are not listed. Where a call stands in place of a potency, no number is given. Calls of active or inactive are those of the source. Unless noted, calls come from the whole dose curve; as a rule, active = well fitted curve in the direction sought with a large enough effect; inconclusive = small, poorly fitted or top-dose-only effect, or another doubt; inactive = no such curve, though single readings can be large; an effect the other way counts as inactive or inconclusive.
Columns and labels:
[1] = target: Guanine nucleotide-binding protein G(i) subunit alpha-1 (Homo sapiens) (UniProt P63096); test: qHTS Assay for Inhibitors of RGS12 GoLoco Motif Activity (Green Fluorophore) (AID 879);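 note: negative values mean loss of peptide binding seen as reduced polarization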
Guanine nucleotide-binding protein G(i) subunit alpha-1 (Homo sapiens), sequence (P63096 whole entry, looked up): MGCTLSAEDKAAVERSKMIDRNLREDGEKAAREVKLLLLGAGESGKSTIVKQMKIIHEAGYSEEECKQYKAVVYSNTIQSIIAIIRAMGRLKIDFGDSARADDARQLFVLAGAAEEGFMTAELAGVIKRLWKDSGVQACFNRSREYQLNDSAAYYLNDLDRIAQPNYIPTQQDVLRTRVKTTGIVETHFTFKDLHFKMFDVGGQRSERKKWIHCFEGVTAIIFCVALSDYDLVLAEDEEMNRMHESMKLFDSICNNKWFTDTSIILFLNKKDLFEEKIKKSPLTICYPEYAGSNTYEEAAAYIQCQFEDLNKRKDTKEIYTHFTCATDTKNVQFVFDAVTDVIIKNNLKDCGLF
How it was run: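 Fluorescence polarization assay: 50 nM Gαi1 with 10 nM FITC-labeled RGS12 GoLoco peptide in 10 mM Tris pH 7.5, 150 mM NaCl, 0.1 mM GDP, 0.05% NP40, 10 min at room temperature with compound.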

[2] = target: Cytochrome P450 3A4 (Homo sapiens) (UniProt P08684); test: qHTS Assay for Inhibitors and Substrates of Cytochrome P450 3A4 (AID 884); note: nearly all actives have a fitted effect of over 50% in size; note: potency is the fitted concentration of half-maximal effect; for activity change, negative = inhibition: series mostly up to about 57 µM
Cytochrome P450 3A4 (Homo sapiens), sequence (P08684 whole entry, looked up): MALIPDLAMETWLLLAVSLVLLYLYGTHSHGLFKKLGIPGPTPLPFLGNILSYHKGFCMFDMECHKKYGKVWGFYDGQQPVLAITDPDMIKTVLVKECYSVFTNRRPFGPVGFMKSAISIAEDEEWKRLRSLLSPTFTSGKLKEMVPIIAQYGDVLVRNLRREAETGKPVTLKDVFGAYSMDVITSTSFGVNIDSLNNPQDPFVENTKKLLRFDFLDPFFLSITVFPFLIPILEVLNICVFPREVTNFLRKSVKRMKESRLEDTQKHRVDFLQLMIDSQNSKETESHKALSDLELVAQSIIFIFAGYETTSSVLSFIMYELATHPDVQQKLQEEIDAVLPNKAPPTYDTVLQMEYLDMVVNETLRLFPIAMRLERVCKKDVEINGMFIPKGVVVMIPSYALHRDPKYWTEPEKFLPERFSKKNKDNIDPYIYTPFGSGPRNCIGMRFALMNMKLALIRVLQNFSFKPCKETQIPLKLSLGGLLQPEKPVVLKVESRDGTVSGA
How it was run: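 20 nM human CYP3A4 with 25 uM Luciferin-PPXE (at KM) in 200 mM KPO4, preincubated 10 min with compound; NADPH regeneration started a 60 min RT reaction. Luciferin detected by luminescence, normalized to 57 uM ketoconazole as full inhibition.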

[3] = qHTS Assay for Identification of Small Molecule Antagonists for NFkB Signaling Pathway (AID 895; active = well fitted inhibition curve with a large enough effect in the signal ratio, with a control signal flat, not every such curve was filed as active; the % refers to the signal ratio; note: potency is the fitted concentration of half-maximal effect)
How it was run: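 ME-180 NFkB-bla cells (beta-lactamase under NFkB response element), plated overnight, treated with compound then 10 pM TNF alpha (about EC50) for 5 hrs at 37 C. LiveBLAzer FRET read at 460/530 nm emission, 405 nm excitation.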

[4] = target: Muscarinic acetylcholine receptor M1 (Rattus norvegicus) (UniProt P08482); test: qHTS Assay for Antagonists of Acetylcholine Muscarinic M1 Receptor: Kinetic Measurement of Intracellular Calcium Response (AID 943); note: nearly all actives have a fitted effect of over 75% in size; note: potency is the fitted concentration of half-maximal effect; for activity change, negative = inhibition: series mostly up to about 35 µM
Muscarinic acetylcholine receptor M1 (Rattus norvegicus), sequence (P08482 whole entry, looked up): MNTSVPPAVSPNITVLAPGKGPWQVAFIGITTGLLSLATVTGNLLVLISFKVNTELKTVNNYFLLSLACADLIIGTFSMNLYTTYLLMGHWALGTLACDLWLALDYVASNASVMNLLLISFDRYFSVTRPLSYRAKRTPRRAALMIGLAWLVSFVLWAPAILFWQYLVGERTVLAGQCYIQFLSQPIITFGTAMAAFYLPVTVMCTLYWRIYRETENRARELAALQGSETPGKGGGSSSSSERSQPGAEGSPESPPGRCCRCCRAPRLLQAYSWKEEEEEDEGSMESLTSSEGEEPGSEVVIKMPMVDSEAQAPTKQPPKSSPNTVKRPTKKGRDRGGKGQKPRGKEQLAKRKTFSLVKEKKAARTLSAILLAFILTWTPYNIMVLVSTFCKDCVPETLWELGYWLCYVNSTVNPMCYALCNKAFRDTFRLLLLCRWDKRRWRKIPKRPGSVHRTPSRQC
How it was run: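 CHO cells expressing rat M1 receptor, Fluo-4 loaded, preincubated 10 min with compound, then stimulated with EC80 carbachol (100 nM final). Kinetic calcium fluorescence over 4 min; response taken as peak over basal signal.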

[5] = target: Muscarinic acetylcholine receptor M1 (Rattus norvegicus) (UniProt P08482); test: qHTS Assay for Antagonists of Acetylcholine Muscarinic M1 Receptor: Measurement of IP-One Response (AID 944); note: nearly all actives have a fitted effect of over 75% in size; note: potency is the fitted concentration of half-maximal effect
How it was run: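 CHO cells stably expressing rat M1, pretreated 10 min with compound, then stimulated 30 min with carbachol at EC80 (200 nM) in LiCl-containing buffer pH 7.4; IP1 accumulation read by HTRF competition (665/620 nm).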

[6] = target: Pyruvate kinase (Leishmania mexicana) (UniProt Q27686); test: qHTS Validation Assay for Inhibitors of Leishmania Mexicana Pyruvate Kinase (AID 945); note: potency is the fitted concentration of half-maximal effect
Pyruvate kinase (Leishmania mexicana), sequence (Q27686 2-499 E452W): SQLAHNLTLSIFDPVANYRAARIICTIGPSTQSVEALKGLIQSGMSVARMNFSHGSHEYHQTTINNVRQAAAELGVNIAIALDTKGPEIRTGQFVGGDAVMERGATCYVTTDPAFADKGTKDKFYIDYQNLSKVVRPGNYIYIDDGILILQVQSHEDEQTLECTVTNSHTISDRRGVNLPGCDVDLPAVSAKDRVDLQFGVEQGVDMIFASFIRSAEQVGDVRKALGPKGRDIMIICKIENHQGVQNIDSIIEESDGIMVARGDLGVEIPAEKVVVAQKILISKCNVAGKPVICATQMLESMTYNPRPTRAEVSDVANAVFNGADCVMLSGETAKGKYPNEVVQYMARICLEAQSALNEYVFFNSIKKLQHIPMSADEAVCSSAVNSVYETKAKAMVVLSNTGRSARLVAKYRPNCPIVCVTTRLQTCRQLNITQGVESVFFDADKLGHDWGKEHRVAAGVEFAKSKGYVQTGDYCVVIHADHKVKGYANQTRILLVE
How it was run: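 Mutant LmPYK (E451W), 0.2 nM, plus 0.5 mM PEP and 0.1 mM ADP in 50 mM imidazole pH 7.2 containing 0.01% Tween 20 and 0.05% BSA. Incubated 1 h at room temperature; luminescence via PKLight, normalized to DMSO.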

[7] = target: Cytochrome P450 2C9 (Homo sapiens) (UniProt P11712); test: qHTS Assay for Inhibitors and Substrates of Cytochrome P450 2C9 (AID 883); note: nearly all actives have a fitted effect of over 60% in size; note: potency is the fitted concentration of half-maximal effect
Cytochrome P450 2C9 (Homo sapiens), sequence (P11712 whole entry, looked up): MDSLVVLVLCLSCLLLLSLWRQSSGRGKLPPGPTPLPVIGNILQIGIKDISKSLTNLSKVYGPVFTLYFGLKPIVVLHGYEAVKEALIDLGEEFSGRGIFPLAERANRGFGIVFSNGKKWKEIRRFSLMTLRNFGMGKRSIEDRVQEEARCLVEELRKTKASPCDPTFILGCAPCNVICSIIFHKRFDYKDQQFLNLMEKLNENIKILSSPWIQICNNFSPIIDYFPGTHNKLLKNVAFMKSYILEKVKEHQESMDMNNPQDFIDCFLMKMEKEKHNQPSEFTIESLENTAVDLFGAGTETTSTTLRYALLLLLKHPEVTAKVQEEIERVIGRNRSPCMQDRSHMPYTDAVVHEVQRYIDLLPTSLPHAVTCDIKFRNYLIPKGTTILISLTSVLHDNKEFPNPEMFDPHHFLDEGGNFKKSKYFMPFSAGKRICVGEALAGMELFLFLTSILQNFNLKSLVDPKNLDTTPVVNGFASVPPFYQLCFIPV
How it was run: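 Human CYP2C9 (10nM) with Luciferin-H at 100uM (its KM) in 25mM KPO4; compound preincubated 10 min at 37C, then NADPH regeneration for 60 min at 37C. Luciferin read by luminescence after detection reagent; normalized to 57uM sulphaphenazole as full inhibition.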

[8] = target: Cytochrome P450 2D6 (Homo sapiens) (UniProt P10635); test: qHTS Assay for Inhibitors and Substrates of Cytochrome P450 2D6 (AID 891);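 note: luciferin methyl ether substrate demethylated by CYP2D6 with NADPH regeneration; nearly all actives have a fitted effect of over 60% in size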
Cytochrome P450 2D6 (Homo sapiens), sequence (P10635 whole entry, looked up): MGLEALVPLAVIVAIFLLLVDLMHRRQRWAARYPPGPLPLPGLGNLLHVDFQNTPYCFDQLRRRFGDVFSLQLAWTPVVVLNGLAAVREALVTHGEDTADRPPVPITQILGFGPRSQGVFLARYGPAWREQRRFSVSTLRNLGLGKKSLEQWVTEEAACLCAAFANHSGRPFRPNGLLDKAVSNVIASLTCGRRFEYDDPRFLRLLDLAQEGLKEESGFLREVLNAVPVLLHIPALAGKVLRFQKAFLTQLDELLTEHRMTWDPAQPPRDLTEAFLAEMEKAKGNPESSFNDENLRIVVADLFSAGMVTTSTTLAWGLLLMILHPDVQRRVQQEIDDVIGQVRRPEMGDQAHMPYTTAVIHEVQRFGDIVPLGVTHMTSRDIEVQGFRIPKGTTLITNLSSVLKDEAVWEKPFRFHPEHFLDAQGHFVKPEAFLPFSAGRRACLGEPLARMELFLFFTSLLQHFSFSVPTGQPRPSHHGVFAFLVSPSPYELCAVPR
How it was run: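 Human CYP2D6 (5 nM) with 30 uM Luciferin-ME EGE (at Km) in 100 mM KPO4, compound preincubated 10 min, then NADPH regeneration system for 60 min at room temperature. Luciferin read by luminescence; normalized to 1.43 uM quinidine.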

[9] = target: Cytochrome P450 3A4 (Homo sapiens) (UniProt P08684); test: qHTS Assay for Activators of Cytochrome P450 3A4 (AID 885); note: nearly all actives have a fitted effect of over 65% in size
How it was run: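 Signal was normalized against complete inhibition by 57 uM ketoconazole. The reaction used 20nM CYP3A4 with 25uM Luciferin-PPXE, 10-min compound preincubation and a 60-min NADPH-supported step at RT.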

[10] = qHTS Assay for Identification of Small Molecule Agonists for Thrombopoietin (TPO) Signaling Pathway (AID 917)
How it was run: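 We measured Glycoprotein IIb promoter–luciferase output in IL-3-starved Ba/F3 murine cells expressing the human TPO receptor after 24 hrs at 37 C with compounds and 26 pM TPO.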

[11] = qHTS Assay for Identification of Small Molecule Agonists for NFkB Signaling Pathway (AID 928; calls by dose curve); conditions: NFkB beta-lactamase reporter cells, blue/green ratio
How it was run: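 ME-180 NFkB-bla cells carry a beta-lactamase reporter under an NFkB response element. Compound plus 10 pM TNF alpha (final) was applied for 5 hrs at 37 C. After 2 hrs with LiveBLAzer substrate, 460/530 nm emission was read at 405 nm excitation.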

[12] = qHTS Assay for Identification of Small Molecule Antagonists for Thrombopoietin (TPO) Signaling Pathway (AID 918); conditions: TPO-dependent cell signaling reporter, antagonist mode; note: potency is the fitted concentration of half-maximal effect; nearly all actives have a fitted effect of over 60% in size
How it was run: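 Murine Ba/F3 cells expressing human TPO receptor and a Glycoprotein IIb promoter-luciferase reporter, IL-3-starved overnight, treated with compound plus TPO at EC50 (26 pM final). After 24 h at 37 C, luminescence read to detect inhibitors.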

[13] = Confirmation and Secondary Assay for Modulators of Hemoglobin Beta Chain Splicing at IVS2 654 locus (AID 910);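 note: HeLa cells stably carrying EGFP split by mutant beta-globin IVS2-654 intron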
How it was run: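 HeLa cells stably expressing EGFP interrupted by β-globin IVS2-654 intron, seeded overnight in Opti-MEM/2% FCS, then treated 2 days at 37 °C. Restored splicing read as total peak GFP intensity per well by laser scanning cytometry (488 nm excitation, 500–520 nm emission); 500 nM antisense PNA as control.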

[14] = Confirmation and Secondary Assay for Modulators of Hemoglobin Beta Chain Splicing at IVS2 705 locus (AID 930);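 note: HeLa cells stably expressing the EGFP-705 splicing reporter; GFP fluorescence per well restored by corrected splicing of the IVS2-705 intron in EGFP; series mostly up to about 46 µM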
How it was run: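 Stable HeLa line with EGFP disrupted by mutant beta-globin intron 2 (705). Overnight attachment, then 2 days of compound at 37C, 5% CO2. Signal: peak GFP intensity summed over objects 5-250 µm.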

## N=C(N)SCCc1ccc(CCSC(=N)N)cc1
[1]
  outcome: inactive
[2]
  Potency: inactive
[3]
  Potency: inactive
[4]
  Potency: inactive
[5]
  Potency: inactive
[6]
  Potency: inactive

## O=C(O)c1cc([N+](=O)[O-])ccc1NCCCc1ccccc1
[1]
  outcome: inactive
[7]
  Potency: 7.94 µM (active) and 501 nM (active)
[8]
  Potency: inactive
[4]
  Potency: inactive
[5]
  Potency: inactive
[6]
  Potency: inactive

## N#C/C(=C\c1ccc(O)c(O)c1)C(=O)NCCCc1ccccc1
[1]
  outcome: inactive
[2]
  Potency: 2.51 µM (active)
[9]
  Potency: inactive
[4]
  Potency: inactive
[6]
  Potency: inactive

## N[C@H](CCCP(=O)(O)O)C(=O)O
[1]
  outcome: inactive
[7]
  Potency: inactive
[8]
  Potency: inactive
[10]
  Potency: inactive
[4]
  Potency: inactive
[6]
  Potency: inactive

## COc1ccccc1CNCCCCCCNCCCCCCCCNCCCCCCNCc1ccccc1OC
[1]
  outcome: inactive
[9]
  Potency: inactive
[3]
  Potency: inactive
[6]
  Potency: inactive

## O=C(O)CC[C@@H](C(=O)O)N1C(=O)c2ccccc2C1=O
[1]
  outcome: inactive
[2]
  Potency: inactive
[8]
  activity change, negative = inhibition: 21.6% [at 11.4 µM]
[4]
  Potency: 0.0251 µM (active)
[5]
  Potency: inactive
[6]
  Potency: inactive

## CN(C)c1nc2c(Br)c(Br)c(Br)c(Br)c2[nH]1
[1]
  outcome: inactive
[2]
  Potency: 20 µM (active)
[9]
  Potency: inactive
[3]
  Potency: 0.501 µM (active)
[4]
  Potency: inactive
[5]
  Potency: inactive
[6]
  Potency: inactive

## O=c1[nH]c2cc(C(F)(F)F)ccc2n1-c1cc(C(F)(F)F)ccc1O
[1]
  outcome: inactive
[4]
  Potency: inactive
[5]
  Potency: inactive
[6]
  Potency: inactive

## COc1cc2c(CCNC(C)=O)c[nH]c2cc1Cl
[1]
  outcome: inactive
[9]
  Potency: inactive
[11]
  Potency: 3.16 µM (active)
[6]
  Potency: inactive

## CN1CCc2ccccc2Cc2[nH]c3ccccc3c2CC1
[1]
  outcome: inactive
[5]
  Potency: 15.8 µM (active)
[6]
  Potency: inactive

## O=Nc1ccc2oc(=O)ccc2c1
[1]
  outcome: inactive
[12]
  Potency: 5.01 µM (active)
[4]
  Potency: inactive
[5]
  Potency: inactive
[6]
  Potency: inactive

## CC(C)Cc1ccc([C@H](C)C(=O)O)cc1
[1]
  outcome: inactive
[8]
  Potency: inactive
[6]
  Potency: inactive

## COC1=C(OC)C(=O)c2ccccc2C1=O
[1]
  outcome: inactive
[9]
  Potency: inactive
[12]
  Potency: 3.98 µM (active)
[6]
  Potency: inactive

## Cn1c(=O)c2[nH]c(-c3ccccc3)nc2n(C)c1=O
[1]
  outcome: inactive
[3]
  Potency: inactive
[5]
  Potency: inactive
[6]
  Potency: inactive

## NO
[1]
  outcome: inactive
[5]
  Potency: inactive
[6]
  Potency: inactive

## NCCNC(=O)c1ncsc1-c1cccc(F)c1
[1]
  outcome: inactive
[9]
  Potency: inactive
[5]
  Potency: inactive
[6]
  Potency: inactive

## NC[C@@H]1O[C@H](C23CC4CC(CC(C4)C2)C3)Cc2c1ccc(O)c2O
[1]
  outcome: inactive
[9]
  Potency: inactive
[12]
  Potency: 10 µM (active)
[4]
  Potency: inactive
[5]
  Potency: inactive
[6]
  Potency: inactive

## O=c1[nH]c2cc(Cl)c(Cl)cc2[nH]c1=O
[1]
  outcome: inactive
[3]
  Potency: inactive
[13]
  outcome: inactive
[14]
  outcome: inactive
[4]
  Potency: inactive
[5]
  Potency: inactive
[6]
  Potency: inactive

## CCCCCCCC/C=C\CCCCCCCC(=O)NCCO
[1]
  outcome: inactive
[9]
  Potency: inactive
[4]
  Potency: inactive
[5]
  Potency: inactive
[6]
  Potency: inactive

## COc1cc(OC)c(/C=C2/C(=O)Nc3ccccc32)c(OC)c1
[1]
  outcome: inactive
[3]
  Potency: inactive
[6]
  Potency: inactive

## Clc1ccc(N2CCN(Cc3c[nH]c4ncccc34)CC2)cc1
[1]
  outcome: inactive
[5]
  Potency: inactive
[6]
  Potency: inactive

## O=S(=O)(c1cccc2c(I)cccc12)N1CCCNCC1
[1]
  outcome: inactive
[4]
  Potency: inactive
[5]
  Potency: inactive
[6]
  Potency: inactive

## Ic1ccc(N2CCN(Cc3c[nH]c4ncccc34)CC2)cc1
[1]
  outcome: inactive
[9]
  Potency: inactive
[6]
  Potency: inactive

## COc1ccc(/C=C/C(=O)Nc2ccccc2C(=O)O)cc1OC
[1]
  outcome: inactive
[9]
  Potency: inactive
[5]
  Potency: inactive
[6]
  Potency: 12.6 µM (active)

## c1ccc(-c2ccccn2)nc1
[1]
  outcome: inactive
[4]
  Potency: inactive
[5]
  Potency: inactive
[6]
  Potency: inactive

## CN(C)C(N)=NCCC[C@H](N)C(=O)O
[1]
  outcome: inactive
[4]
  Potency: inactive
[5]
  Potency: inactive
[6]
  Potency: inactive

## CC(=O)SCC[N+](C)(C)C
[1]
  outcome: inactive
[3]
  Potency: inactive
[4]
  Potency: inactive
[5]
  Potency: inactive
[6]
  Potency: inactive

## CC(C)(C=O)Cc1cc(C(C)(C)C)c(O)c(C(C)(C)C)c1
[1]
  outcome: inactive
[9]
  Potency: inactive
[4]
  Potency: inactive
[6]
  Potency: inactive

## CCN1/C(=C/C(C)=O)Sc2ccc(OC)cc21
[1]
  outcome: inactive
[9]
  Potency: inactive
[4]
  Potency: inactive
[5]
  Potency: inactive
[6]
  Potency: inactive

## O=C(O)c1cc(=O)c2ccccc2[nH]1
[1]
  outcome: inactive
[13]
  outcome: inactive
[14]
  outcome: inactive
[5]
  Potency: inactive

## CC1(C)CCC=[N+]1[O-]
[1]
  outcome: inactive
[4]
  Potency: inactive
[5]
  Potency: 11.2 µM (active)
[6]
  Potency: inactive

## NCCCS(=O)(=O)O
[1]
  outcome: inactive
[13]
  outcome: inactive
[14]
  outcome: inactive
[4]
  Potency: inactive
[5]
  Potency: inactive
[6]
  Potency: inactive

## C[N+](C)(CCCCCC[N+](C)(C)CCCN1C(=O)c2cccc3cccc(c23)C1=O)CCCN1C(=O)c2cccc3cccc(c23)C1=O
[1]
  outcome: inactive
[9]
  Potency: inactive
[4]
  Potency: 0.398 µM (active)
[5]
  Potency: 0.398 µM (active)
[6]
  Potency: inactive

## CN(C)c1nc(N)c(C(=O)N=C(N)N)nc1Cl
[1]
  outcome: inactive
[9]
  Potency: inactive
[5]
  Potency: inactive
[6]
  Potency: inactive

Reference: PubChem BioAssay (NCATS)
